According to PubChem BioAssay (Tox21):
Records with an inconclusive call do not appear. Entries that show only a call come without a potency. A number with no mark means an inactive call. Calls of active or inactive are those of the source. Unless noted, calls follow the shape of the dose curve; as a rule, active = well fitted curve in the direction sought with a large enough effect in the repeat runs; inconclusive = weak or mixed curves; inactive = no such curve, though single readings can be large; an effect the other way counts as inactive or inconclusive.

What was measured:
[1] = qHTS assay to identify aromatase inhibitors - cell viability counter screen (AID 743084);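 also: cells stimulated with testosterone during compound exposure; nearly all actives have a fitted effect of over 55% in size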
[2] = qHTS assay to identify small molecule that activate the aryl hydrocarbon receptor (AhR) signaling pathway - cell viability counter screen (AID 743086);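 also: HepG2 liver cells carrying the AhR DRE luciferase reporter; series mostly up to about 70 µM; nearly all actives have a fitted effect of over 45% in size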
Procedure, shortened: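 HepG2-AhR-luc (HG2L7.5c1) cells, 4000/well, treated 24 h at 37 C with compound; viability measured as CellTiter-Fluor fluorescence after 30 min in the same wells as the luciferase read.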

[3] = target: Peroxisome proliferator-activated receptor gamma (Homo sapiens) (UniProt P37231); assay: qHTS assay to identify small molecule agonists of the peroxisome proliferator-activated receptor gamma (PPARg) signaling pathway (AID 743094; active = well fitted activation curve with a large enough effect in the signal ratio in the repeat runs, not every such curve was filed as active; the % refers to the signal ratio)
Procedure, shortened: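 Agonist activity was taken from a beta-lactamase reporter (FRET substrate, 1 h at room temperature) in HEK293H cells carrying a PPARg UAS-bla construct. Compounds in DMSO were incubated 17 h at 37C after a 5 h cell pre-incubation.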

[4] = qHTS assay to identify small molecule antagonists of the peroxisome proliferator-activated receptor gamma (PPARg) signaling pathway - cell viability counter screen (AID 743194); also: nearly all actives have a fitted effect of over 55% in size
Procedure, shortened: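 Cytotoxicity counter screen in PPARg-bla HEK293H cells, same wells as reporter assay. Compounds plus 50 nM rosiglitazone (final) for 17 h at 37 C, then viability read by CellTiter-Glo luminescence.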

[5] = qHTS assay for small molecule agonists of the antioxidant response element (ARE) signaling pathway (AID 743202; active = well fitted activation curve with a large enough effect in the signal ratio in the repeat runs, not every such curve was filed as active; the % refers to the signal ratio; also: potency is read from the fitted curve at half-maximal effect)
Procedure, shortened: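 HepG2 ARE-bla reporter line, 2,000 cells/well; 5 h preincubation 37 C/5% CO2; compound (DMSO) 16 h 37 C; B/G FRET substrate 2 h RT; fluorescence intensity.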

[6] = qHTS assay for small molecule agonists of the antioxidant response element (ARE) signaling pathway - cell viability counter screen (AID 743203; calls by dose curve; also: nearly all actives have a fitted effect of over 55% in size)
Procedure, shortened: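 Viability counter screen: CellTiter-Glo luminescence, read after 30 min at room temperature, in ARE-bla HepG2 wells. Compound exposure lasted 16 h at 37C/5% CO2, following a 5 h pre-incubation of the cells after plating.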

[7] = qHTS assay for small molecule activators of the heat shock response signaling pathway - cell viability counter screen (AID 743209); also: nearly all actives have a fitted effect of over 50% in size
Procedure, shortened: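 Cytotoxicity counter screen run in the same wells as the heat-shock bla reporter assay: HeLa HSE-bla cells, 5 h compound exposure at 37 C, viability read by CellTiter-Glo luminescence.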

[8] = qHTS assay for small molecule activators of the heat shock response signaling pathway (AID 743210; active = well fitted activation curve with a large enough effect in the signal ratio in the repeat runs, with a control signal flat, not every such curve was filed as active; the % refers to the signal ratio;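 also: HeLa cells with beta-lactamase reporter driven by heat shock elements; series mostly up to about 63 µM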)
Procedure, shortened: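 Beta-lactamase reporter read-out: FRET substrate fluorescence after 2.5 h at RT, following 5 h compound treatment at 37 C of HeLa cells carrying HSE-driven bla reporter; quantitative HTS format.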

[9] = qHTS assay to identify small molecule agonists of the peroxisome proliferator-activated receptor delta (PPARd) signaling pathway - cell viability counter screen (AID 743211); also: nearly all actives have a fitted effect of over 55% in size
Procedure, shortened: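 PPARd-bla HEK293H cells (3000/well) were pre-incubated 5 h at 37 C, then exposed to compound for 17 h at 37 C. After 2 h with LiveBLAzer substrate, CellTiter-Glo was added to the same wells; luminescence read after 30 min at room temperature.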

[10] = target: Peroxisome proliferator-activated receptor delta (Homo sapiens) (UniProt Q03181); assay: qHTS assay to identify small molecule agonists of the peroxisome proliferator-activated receptor delta (PPARd) signaling pathway (AID 743212; calls by dose curve)
Procedure, shortened: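 Read-out: beta-lactamase FRET fluorescence after 2 h room-temperature incubation with LiveBLAzer B/G substrate. Cells were HEK293H carrying a UAS-bla reporter for PPARd, treated at 37 C with DMSO-dissolved compounds.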

[11] = qHTS assay to identify small molecule antagonists of the peroxisome proliferator-activated receptor delta (PPARd) signaling pathway - cell viability counter screen (AID 743213); also: nearly all actives have a fitted effect of over 50% in size
Procedure, shortened: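 HEK293H PPARd UAS-bla cells, 5 h pre-incubation, compound + L165041 300 nM final, 17 h 37 C; B/G FRET substrate 2 h RT; then CellTiter-Glo 30 min RT, luminescence.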

[12] = target: Peroxisome proliferator-activated receptor delta (Homo sapiens) (UniProt Q03181); assay: qHTS assay to identify small molecule antagonists of the peroxisome proliferator-activated receptor delta (PPARd) signaling pathway (AID 743215; active = well fitted inhibition curve with a large enough effect in the signal ratio in the repeat runs, not every such curve was filed as active; the % refers to the signal ratio;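 also: cells stimulated with agonist L165041 at 300 nM final during compound exposure; series mostly up to about 62 µM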)
Procedure, shortened: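 Agonist L165041 (300 nM final) added with compound to PPARd-bla HEK293H UAS-bla reporter cells; 17 h incubation at 37 C. Read-out: LiveBLAzer FRET substrate, 2 h at room temperature, fluorescence intensity.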

[13] = target: Bile acid receptor (Homo sapiens) (UniProt Q96RI1); assay: qHTS assay to identify small molecule antagonists of the farnesoid-X-receptor (FXR) signaling pathway (AID 743217; active = well fitted inhibition curve with a large enough effect in the signal ratio in the repeat runs, not every such curve was filed as active; the % refers to the signal ratio)
Procedure, shortened: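 Antagonist mode: chenodeoxycholic acid at 50 uM final stimulates a UAS-driven beta-lactamase reporter in HEK 293T FXR-bla cells during 16 h, 37C compound exposure. Read-out is FRET substrate fluorescence after 2 h at room temperature.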

[14] = target: Bile acid receptor (Homo sapiens) (UniProt Q96RI1); assay: qHTS assay to identify small molecule agonists of the farnesoid-X-receptor (FXR) signaling pathway (AID 743220; active = well fitted activation curve with a large enough effect in the signal ratio in the repeat runs, not every such curve was filed as active; the % refers to the signal ratio)
Procedure, shortened: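 FXR-UAS-bla HEK 293T cells carrying a UAS-driven beta-lactamase reporter were plated for 5 h at 37C/5% CO2, then exposed to DMSO-dissolved Tox21 10K compounds for 16 h at 37C. A LiveBLAzer B/G FRET substrate was loaded for 2 h at room temperature before fluorescence reading.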

[15] = qHTS assay to identify small molecule antagonists of the farnesoid-X-receptor (FXR) signaling pathway - cell viability counter screen (AID 743221; active = well fitted cell-killing curve with a large enough effect in the repeat runs, not every such curve was filed as active; also: nearly all actives have a fitted effect of over 50% in size)
Procedure, shortened: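 GeneBLAzer FXR-UAS-bla HEK 293T cells, compound plus chenodeoxycholic acid (50 uM final), 16 h at 37 C. CellTiter-Glo added to the same wells after the beta-lactamase read; luminescence read after 30 min at room temperature as viability.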

[16] = target: Vitamin D3 receptor (Homo sapiens) (UniProt P11473); assay: qHTS assay to identify small molecule agonists of the vitamin D receptor (VDR) signaling pathway (AID 743222; calls by dose curve)
Procedure, shortened: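 Agonist mode, beta-lactamase reporter: fluorescence from LiveBLAzer B/G FRET substrate (2 h, room temperature) read after 16 h compound treatment at 37 C of VDR-bla cells, which were pre-incubated 4 h after seeding.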

[17] = target: Vitamin D3 receptor (Homo sapiens) (UniProt P11473); assay: qHTS assay to identify small molecule antagonists of the vitamin D receptor (VDR) signaling pathway (AID 743223; active = well fitted inhibition curve with a large enough effect in the signal ratio in the repeat runs, not every such curve was filed as active; the % refers to the signal ratio)
Procedure, shortened: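 VDR-bla cells were treated with compound plus 3 nM final 1alpha,25-dihydroxyvitamin D3 for 16 h at 37C. Beta-lactamase reporter read by B/G FRET substrate fluorescence after 2 h at room temperature. qHTS format.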

[18] = target: Peroxisome proliferator-activated receptor gamma (Homo sapiens) (UniProt P37231); assay: qHTS assay to identify small molecule antagonists of the peroxisome proliferator-activated receptor gamma (PPARg) signaling pathway (AID 743191; calls by dose curve; also: nearly all actives have a fitted effect of over 30% in size; also: potency is read from the fitted curve at half-maximal effect)
Procedure, shortened: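 GeneBLAzer PPARg UAS-bla HEK293H cells, 5 h post-plating, exposed to compounds 17 h at 37C. LiveBLAzer B/G FRET substrate added for 1 h at room temperature; beta-lactamase reporter read by fluorescence intensity.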

[19] = qHTS assay to identify small molecule agonists of the farnesoid-X-receptor (FXR) signaling pathway - cell viability counter screen (AID 743218); also: nearly all actives have a fitted effect of over 45% in size
Procedure, shortened: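 Viability counter screen in the same wells: CellTiter-Glo luminescence, 30 min room-temperature incubation, measured after the beta-lactamase read. Cells were GeneBLAzer FXR-UAS-bla HEK 293T, compound-treated 16 h at 37C.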

Chain of Vitamin D3 receptor (Homo sapiens) (P11473 whole entry, looked up): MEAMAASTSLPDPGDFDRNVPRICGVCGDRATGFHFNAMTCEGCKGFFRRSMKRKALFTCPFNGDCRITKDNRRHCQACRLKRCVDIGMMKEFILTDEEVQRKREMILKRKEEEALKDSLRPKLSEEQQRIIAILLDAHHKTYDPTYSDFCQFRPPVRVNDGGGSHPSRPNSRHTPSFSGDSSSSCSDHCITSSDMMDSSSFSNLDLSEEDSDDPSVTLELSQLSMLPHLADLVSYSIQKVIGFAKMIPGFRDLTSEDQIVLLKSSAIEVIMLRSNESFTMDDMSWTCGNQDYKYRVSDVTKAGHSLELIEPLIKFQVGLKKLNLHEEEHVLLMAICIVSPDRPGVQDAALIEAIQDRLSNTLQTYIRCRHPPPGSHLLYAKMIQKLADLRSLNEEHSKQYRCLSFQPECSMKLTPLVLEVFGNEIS
Chain of Bile acid receptor (Homo sapiens) (Q96RI1 whole entry, looked up): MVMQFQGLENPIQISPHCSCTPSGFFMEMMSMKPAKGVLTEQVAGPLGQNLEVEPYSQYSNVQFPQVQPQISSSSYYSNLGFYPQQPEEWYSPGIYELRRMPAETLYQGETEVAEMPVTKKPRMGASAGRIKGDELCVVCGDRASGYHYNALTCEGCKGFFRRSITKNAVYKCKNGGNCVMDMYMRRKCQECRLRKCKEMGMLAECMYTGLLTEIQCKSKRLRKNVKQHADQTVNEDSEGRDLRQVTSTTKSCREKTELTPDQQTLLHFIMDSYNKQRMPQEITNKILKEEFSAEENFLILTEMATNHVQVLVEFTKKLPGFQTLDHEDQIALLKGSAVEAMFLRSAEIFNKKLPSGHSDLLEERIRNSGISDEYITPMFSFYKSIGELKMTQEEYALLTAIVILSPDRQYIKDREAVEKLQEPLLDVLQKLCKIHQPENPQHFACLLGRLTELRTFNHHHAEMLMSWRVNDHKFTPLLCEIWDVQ
Chain of Peroxisome proliferator-activated receptor delta (Homo sapiens) (Q03181 whole entry, looked up): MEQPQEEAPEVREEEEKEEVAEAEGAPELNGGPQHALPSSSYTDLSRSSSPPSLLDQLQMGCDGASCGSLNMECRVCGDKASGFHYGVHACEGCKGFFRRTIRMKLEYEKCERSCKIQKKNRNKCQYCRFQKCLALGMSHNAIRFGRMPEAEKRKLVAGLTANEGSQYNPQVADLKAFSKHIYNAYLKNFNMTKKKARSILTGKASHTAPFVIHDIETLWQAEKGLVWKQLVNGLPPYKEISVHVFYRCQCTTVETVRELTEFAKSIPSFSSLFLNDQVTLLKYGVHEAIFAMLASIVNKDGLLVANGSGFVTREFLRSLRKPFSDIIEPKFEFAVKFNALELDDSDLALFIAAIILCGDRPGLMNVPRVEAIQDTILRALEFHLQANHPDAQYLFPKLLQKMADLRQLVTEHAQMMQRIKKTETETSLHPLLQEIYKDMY
Chain of Peroxisome proliferator-activated receptor gamma (Homo sapiens) (P37231 whole entry, looked up): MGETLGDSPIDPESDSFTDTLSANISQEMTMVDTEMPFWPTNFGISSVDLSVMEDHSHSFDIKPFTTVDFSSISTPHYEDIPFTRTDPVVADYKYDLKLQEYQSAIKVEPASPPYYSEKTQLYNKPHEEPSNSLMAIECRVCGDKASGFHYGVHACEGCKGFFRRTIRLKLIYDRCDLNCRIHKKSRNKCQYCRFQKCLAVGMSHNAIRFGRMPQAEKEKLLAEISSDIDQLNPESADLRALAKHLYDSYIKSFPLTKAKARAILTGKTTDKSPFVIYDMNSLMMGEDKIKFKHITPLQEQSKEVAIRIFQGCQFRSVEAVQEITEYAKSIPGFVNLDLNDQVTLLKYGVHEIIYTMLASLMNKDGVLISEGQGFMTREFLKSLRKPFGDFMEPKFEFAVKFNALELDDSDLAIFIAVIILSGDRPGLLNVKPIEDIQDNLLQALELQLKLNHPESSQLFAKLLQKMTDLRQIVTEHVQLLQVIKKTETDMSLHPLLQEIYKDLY

Compound | Potency [1] | Potency [2] | outcome [3] | outcome [4] | Potency [5] | outcome [6] | outcome [7] | outcome [8] | outcome [9] | outcome [10] | outcome [11] | outcome [12] | outcome [13] | outcome [14] | outcome [15] | outcome [16] | outcome [17] | Potency [18] | Potency [19]
O=C1OC(=O)c2ccccc21 | inactive | inactive | inactive | inactive | inactive | inactive | inactive | inactive | inactive | inactive | inactive | inactive | inactive | inactive | inactive | inactive | inactive |  | 
Oc1ccccc1Cc1ccccc1O | inactive | inactive |  |  | 38.6 µM (active) | inactive | inactive | inactive |  |  | inactive |  |  |  | inactive | inactive |  | 30.9 µM (active) | inactive
CCCCOC(=O)[C@@H](C)Oc1ccc(Oc2ccc(C(F)(F)F)cn2)cc1 | inactive | inactive | inactive | inactive |  | inactive | inactive | inactive | inactive | inactive | inactive | inactive | inactive | inactive | inactive | inactive | inactive |  | inactive
Nc1ccc(S(=O)(=O)Nc2ccccn2)cc1 | inactive | inactive | inactive | inactive | inactive | inactive | inactive | inactive | inactive | inactive | inactive | inactive |  | inactive | inactive | inactive |  |  | inactive
O=P(O)(O)OCC(O)CO (stereo unspecified) | inactive | inactive |  | inactive | inactive | inactive | inactive |  | inactive | inactive | inactive |  |  | inactive | inactive |  |  | inactive | inactive
Cc1cccc(C(=O)O)c1[N+](=O)[O-] | inactive | inactive | inactive | inactive |  | inactive | inactive |  | inactive | inactive | inactive | inactive |  |  | inactive | inactive |  | inactive | inactive
CCCCCC1CCCC(=O)O1 (stereo unspecified) | inactive | inactive | inactive | inactive | inactive | inactive | inactive | inactive | inactive | inactive |  | inactive | inactive | inactive | inactive | inactive | inactive |  | inactive
Cc1nc([N+](=O)[O-])cn1-c1ccc([N+](=O)[O-])cc1 | inactive | inactive |  | inactive | inactive | inactive | inactive | inactive |  | inactive | inactive | inactive | inactive | inactive | inactive | inactive | inactive | inactive | inactive
CC(=O)OC(C)c1ccccc1 (stereo unspecified) | inactive | inactive | inactive | inactive | inactive | inactive | inactive |  | inactive |  |  |  |  |  | inactive | inactive |  |  | inactive
CCCCCC(=O)OCC | inactive | inactive | inactive | inactive |  | inactive | inactive | inactive | inactive |  | inactive |  |  | inactive | inactive | inactive | inactive | inactive | inactive
CC(C)CCC(=O)CCC(C)C | inactive | inactive | inactive | inactive |  | inactive | inactive |  | inactive |  | inactive |  |  |  | inactive | inactive | inactive | inactive | inactive
O=S(=O)(O)SSS(=O)(=O)O | inactive | inactive | inactive | inactive |  | inactive | inactive |  | inactive | inactive | inactive | inactive |  |  | inactive |  |  |  | inactive
O=[Si]=O | inactive | inactive |  | inactive | inactive | inactive | inactive |  |  | inactive | inactive |  |  |  | inactive | inactive | inactive | inactive | inactive
Cc1c(C(C)C)c(=O)n(-c2ccccc2)n1C | inactive | inactive |  | inactive | inactive | inactive | inactive | inactive | inactive |  |  |  |  |  | inactive | inactive | inactive | inactive | inactive
NCCc1ccn[nH]1 | inactive | inactive | inactive | inactive |  | inactive | inactive |  | inactive | inactive |  | inactive |  |  | inactive |  |  | inactive | inactive
C=CCOc1c(Br)cc(Br)cc1Br | inactive | inactive | inactive |  | inactive | inactive | inactive |  |  |  |  |  | inactive | inactive |  | inactive |  | inactive | 
C=CCOc1c(Br)cc(C(C)(C)c2cc(Br)c(OCC=C)c(Br)c2)cc1Br | inactive | inactive | inactive | inactive |  | inactive | inactive | inactive | inactive |  | inactive |  |  | inactive | inactive | inactive |  |  | inactive
O=C1CC[C@H](C(=O)N2CCCCC2)N1 | inactive | inactive | inactive | inactive | inactive | inactive | inactive | inactive | inactive | inactive | inactive |  |  |  | inactive |  |  |  | inactive
O=C(O)c1c(Cl)ccc(Cl)c1Cl | inactive | inactive | inactive | inactive | inactive | inactive | inactive | inactive |  | inactive | inactive | inactive |  |  | inactive | inactive |  |  | inactive
